Test results published in PubChem BioAssay.
Active and inactive are the calls of the source.

Key:
[1] = system: Human papillomavirus type 1a protein E7 (residues 44-93); test: small molecules binding HPV E7 44-93 – biochemical, small-molecule microarray, residues 44-93, 635 nm fluorescence, primary screen (AID 1108); details: fluorescence 635 nm, higher = more signal;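 further: E7 fragment applied at 1 µg/mL in TBST for 1 h at 4 C; score combines spot fluorescence with its signal to noise ratio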
[2] = hepatitis C replication reporter changes, two-sided – Huh7 cells, luciferase reporter, HCV replication inhibitor project, primary screen (AID 1109); details: Huh7 HCV replicon luciferase reporter, 48 h; higher = more signal;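 further: huh7 hepatoma cells harbouring a luciferase neomycin HCV replicon reporter; luciferase luminescence as measure of HCV replicon replication; test concentration not given here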
[3] = biological target: Left-right determination factor 2 (Homo sapiens) (UniProt O00292); test: small molecules binding LEFTY2 protein – biochemical, small-molecule microarray, 635 nm fluorescence scan, primary screen (AID 1110); details: higher = more signal
Left-right determination factor 2 (Homo sapiens), sequence (O00292 whole entry, looked up): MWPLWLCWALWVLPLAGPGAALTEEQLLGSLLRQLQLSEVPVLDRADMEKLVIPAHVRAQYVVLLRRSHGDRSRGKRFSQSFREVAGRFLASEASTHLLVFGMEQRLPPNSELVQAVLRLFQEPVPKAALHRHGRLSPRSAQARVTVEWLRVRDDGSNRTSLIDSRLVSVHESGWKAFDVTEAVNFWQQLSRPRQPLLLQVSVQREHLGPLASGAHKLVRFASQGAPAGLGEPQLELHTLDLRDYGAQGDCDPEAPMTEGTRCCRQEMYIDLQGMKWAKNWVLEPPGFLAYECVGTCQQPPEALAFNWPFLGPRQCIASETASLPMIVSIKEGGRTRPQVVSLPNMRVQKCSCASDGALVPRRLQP

[4] = biological target: Calmodulin-1 (Homo sapiens) (UniProt P0DP23); test: small molecules binding calmodulin-1 with EGTA – biochemical, small-molecule microarray, Cy5-labelled CALM1, profiling panel (AID 1111); details: Cy5-CALM1 binding fluorescence, higher = more signal;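 further: labelled calmodulin applied in Tris saline Tween buffer holding calcium plus EGTA and DTT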
[5] = biological target: Calmodulin-1 (Homo sapiens) (UniProt P0DP23); test: small molecules binding Ca-loaded calmodulin-1 – biochemical, small-molecule microarray, Cy5-labelled CALM1, plus calcium, artefact control for SMM control-protein annotation, profiling panel (AID 1112); details: Cy5-CALM1 binding fluorescence, higher = more signal;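 further: score merges spot fluorescence with signal to noise from triplicate slides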
[6] = probe aWnt5a binding to arrayed compounds – biochemical, biotinylated probe, 635/667 nm fluorescence, primary screen (AID 1113); details: small-molecule microarray, higher = more signal;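 further: score merges 667 nm fluorescence intensity with signal-to-noise per printed feature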
[7] = probe aShh binding to arrayed compounds – biochemical, biotinylated probe, 635/667 nm fluorescence, primary screen (AID 1114); details: small-molecule microarray, higher = more signal;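 further: probe is biotin-labelled aShh protein from a stem cell growth factor screen; measures binding of labelled protein to compounds printed on the slide; score merges feature fluorescence at 667 nm with signal-to-noise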
[8] = probe aNog binding to arrayed compounds – biochemical, biotinylated probe, 635/667 nm fluorescence, primary screen (AID 1115); details: small-molecule microarray, higher = more signal;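 further: probe is biotinylated aNog protein used at 0.15 µg/mL for 1 h at 4 C; z-score combines 667 nm fluorescence of each spot with its signal to noise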
[9] = biological target: Torsin-1A-interacting protein 1 (Homo sapiens) (UniProt Q5JTV8); test: compound microarray binding of lysate hLAP1 – cell lysate, small-molecule microarray, COS7 lysate, 635/667 nm fluorescence, primary screen (AID 1116); details: 635 nm fluorescence, higher = more signal
Torsin-1A-interacting protein 1 (Homo sapiens), sequence (Q5JTV8 whole entry, looked up): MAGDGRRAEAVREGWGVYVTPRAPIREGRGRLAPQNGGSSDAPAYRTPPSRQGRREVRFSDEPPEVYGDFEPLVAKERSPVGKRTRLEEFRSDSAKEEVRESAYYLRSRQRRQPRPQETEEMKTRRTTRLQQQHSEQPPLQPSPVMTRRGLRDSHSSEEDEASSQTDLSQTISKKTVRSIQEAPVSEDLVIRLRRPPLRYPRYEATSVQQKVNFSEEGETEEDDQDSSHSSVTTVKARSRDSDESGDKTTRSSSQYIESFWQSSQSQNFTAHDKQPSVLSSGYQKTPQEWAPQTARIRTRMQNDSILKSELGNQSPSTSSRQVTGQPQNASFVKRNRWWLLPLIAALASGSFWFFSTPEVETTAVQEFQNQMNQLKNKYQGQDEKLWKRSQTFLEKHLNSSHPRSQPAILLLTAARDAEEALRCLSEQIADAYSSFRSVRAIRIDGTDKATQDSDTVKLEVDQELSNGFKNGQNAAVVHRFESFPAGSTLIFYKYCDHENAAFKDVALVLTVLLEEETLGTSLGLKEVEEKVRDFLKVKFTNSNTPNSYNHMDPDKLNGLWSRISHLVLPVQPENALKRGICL

[10] = biological target: Alpha-bungarotoxin (Bungarus multicinctus) (UniProt P60615); test: compounds binding labelled alpha-BTX control protein – biochemical, small-molecule microarray, Alexa647 label, 635/667 nm fluorescence, artefact control for SMM control protein annotation, profiling panel (AID 1117); details: alpha-BTX-A647 binding fluorescence, higher = more signal
Alpha-bungarotoxin (Bungarus multicinctus), sequence (P60615 whole entry, looked up): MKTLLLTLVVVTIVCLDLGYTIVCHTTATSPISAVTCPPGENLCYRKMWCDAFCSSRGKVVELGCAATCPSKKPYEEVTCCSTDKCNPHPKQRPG

Albumin (Bos taurus) = Albumin (Bos taurus) (UniProt P02769); test: compounds binding labelled BSA control protein – biochemical, small-molecule microarray, Alexa647 label, 635/667 nm fluorescence, artefact control for SMM control protein annotation, profiling panel (AID 1118); details: BSA-A647 binding, fluorescence 635 nm, higher = more signal;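 further: score merges 667 nm emission intensity and signal-to-noise per printed compound spot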
Albumin (Bos taurus), sequence (P02769 whole entry, looked up): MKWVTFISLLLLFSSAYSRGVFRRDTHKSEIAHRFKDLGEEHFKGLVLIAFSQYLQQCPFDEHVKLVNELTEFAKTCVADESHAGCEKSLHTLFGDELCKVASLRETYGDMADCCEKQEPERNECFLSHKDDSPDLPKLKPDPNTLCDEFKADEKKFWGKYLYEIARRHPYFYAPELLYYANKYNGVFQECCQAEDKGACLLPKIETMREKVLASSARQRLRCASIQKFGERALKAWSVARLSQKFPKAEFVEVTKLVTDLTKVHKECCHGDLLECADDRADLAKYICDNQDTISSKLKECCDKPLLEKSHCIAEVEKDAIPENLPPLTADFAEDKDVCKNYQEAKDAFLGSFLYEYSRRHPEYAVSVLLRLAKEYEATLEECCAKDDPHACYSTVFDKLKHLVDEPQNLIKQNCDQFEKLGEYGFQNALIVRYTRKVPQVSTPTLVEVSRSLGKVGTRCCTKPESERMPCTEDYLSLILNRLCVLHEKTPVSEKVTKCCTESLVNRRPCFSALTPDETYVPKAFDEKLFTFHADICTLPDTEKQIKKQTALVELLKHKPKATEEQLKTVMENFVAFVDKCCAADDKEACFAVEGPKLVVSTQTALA

[11] = probe aXIP binding to arrayed compounds – biochemical, NeuroSMM set, 635/667 nm fluorescence, primary screen (AID 1119); details: small-molecule microarray, higher = more signal, called active from +8 up or from −8 down;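 further: probe is the protein aXip251-270 applied at 1 µg/mL to compound-printed slides; binding of probe to printed compounds measured as 667 nm fluorescence plus signal to noise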
[12] = probe aNOTCH3 binding on compound microarray – biochemical, small-molecule microarray, 635/667 nm fluorescence, primary screen (AID 1120); details: higher = more signal;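 further: probe is a biotin-tagged antibody raised against NOTCH3 rather than NOTCH3 protein; score merges spot fluorescence near 667 nm with spot signal to noise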
[13] = probe aNOTCH2 binding on compound microarray – biochemical, small-molecule microarray, 635/667 nm fluorescence, primary screen (AID 1121); details: higher = more signal;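 further: score merges feature fluorescence read at 667 nm with its signal to noise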
[14] = biological target: Carbonic anhydrase 2 (Homo sapiens) (UniProt P00918); test: compounds binding carbonic anhydrase 2 – biochemical, small-molecule microarray, Alexa647-labelled CAII, profiling panel (AID 1122); details: CAII-A647 binding fluorescence, higher = more signal
[15] = COS7 lysate on small-molecule microarray, probe aHis, 635 nm (AID 1123); details: COS7 cell lysate, fluorescence, higher = more signal;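 further: z-score combines 667nm fluorescence intensity with signal-to-noise per printed compound spot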
[16] = probe aLAP1 signal on lysate-treated microarray – cell lysate, small-molecule microarray, COS7 lysate, primary screen (AID 1124); details: probe aLAP1, fluorescence, higher = more signal;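 further: lysate comes from COS7 cells expressing LAP1 and is applied at 0.3 µg/mL; score merges spot fluorescence near 667 nm with signal-to-noise over triplicate slides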
Sam68 (KHDRBS1) = test: compounds binding KHDRBS1 protein – biochemical, small-molecule microarray, 635 nm fluorescence, primary screen (AID 1125); details: higher = more signal;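 further: score merges 667 nm channel intensity with signal to noise over triplicate slides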
[17] = system: Chordin-like protein 2 (CHRDL2); test: compounds binding chordin-like 2 – biochemical, small-molecule microarray, 635 nm fluorescence, primary screen (AID 1126); details: fluorescence 635 nm, higher = more signal;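 further: printed compound slides probed with Chrdl2 protein at 4 µg/mL for 1 h at 4 C; score merges 667 nm emission intensity with signal to noise over three replicate slides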
[18] = biological target: Concanavalin-A (Canavalia ensiformis) (UniProt P02866); test: compounds binding concanavalin A lectin – biochemical, small-molecule microarray, Alexa647 label, 635 nm, artefact control for SMM control protein annotation, primary screen (AID 1127); details: ConA-A647 binding fluorescence, higher = more signal;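 further: z combines 667 nm emission intensity with signal-to-noise across three replicate slides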
Concanavalin-A (Canavalia ensiformis), sequence (P02866 whole entry, looked up): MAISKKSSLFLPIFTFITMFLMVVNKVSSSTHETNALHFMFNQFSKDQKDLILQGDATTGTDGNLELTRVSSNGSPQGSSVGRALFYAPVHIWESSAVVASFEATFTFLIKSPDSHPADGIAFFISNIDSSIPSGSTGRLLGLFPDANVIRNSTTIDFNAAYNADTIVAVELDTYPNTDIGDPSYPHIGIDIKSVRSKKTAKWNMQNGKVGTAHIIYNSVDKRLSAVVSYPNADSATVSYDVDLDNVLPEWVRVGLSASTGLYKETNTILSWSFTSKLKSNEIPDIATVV

Row | SMILES | composite z-score [1] | z-score [2] | composite z-score [3] | composite z-score [4] | composite z-score [5] | composite z-score [6] | composite z-score [7] | composite z-score [8] | composite z-score [9] | composite z-score [10] | composite z-score (Albumin (Bos taurus)) | composite Z-score [11] | composite z-score [12] | composite z-score [13] | composite z-score [14] | composite z-score [15] | composite z-score [16] | composite z-score (Sam68 (KHDRBS1)) | composite z-score [17] | composite z-score [18]
1 | N#Cc1ccc(C(O)C2C=CC3C(=O)N(c4ccccc4)C(=O)C3N2Nc2ccccc2)cc1 (stereo not given) | 0.86 | -0.875 | -0.224 | 1.03 | 0.492 | 0.0357 | 0.0815 | 1.09 | 0.747 | 1.1 | 1.01 | 0.115 (inactive) | 0.194 | 0.0675 | 0.722 | 1.59 | 0.736 | 0.195 | -0.111 | 0.73
2 | CCOC(=O)C1=CC[C@@H](c2ccc(OCc3ccccc3)c(OC)c2)N(S(=O)(=O)c2ccc(C)cc2)[C@H]1c1ccc(SC)cc1 | 1.4 | -1.75 | 0.458 | 1.23 | 0.298 | 0.155 | 0.0659 | 1.1 | 0.746 | 0.573 | 0.783 | 0.207 (inactive) | 0.386 | 0.202 | 0.625 | 2.53 | 0.157 | 1.31 | 0.525 | 0.806
3 | O=C1N(Cc2ccccc2)Cc2ccccc2[C@@H]2OC(c3ccc(OCCCO)cc3)=N[C@]12CCS(=O)(=O)c1ccccc1 | 1.4 | -1.84 | 0.347 | 0.729 | 0.264 | -0.0758 | 0.265 | -0.319 | -0.0362 | 1.37 | -0.0561 | 1.52 (inactive) | 0.0876 | 0.0607 | 0.484 | 2.23 | 0.0984 | 1.25 | 0.068 | 0.888
4 | CN(C)CCCCNC(=O)[C@@H]1C[C@@H]2C(=O)N[C@@H](Cc3ccccc3)C(=O)N2[C@@H]1c1cccc(OCCO)c1 | 1.34 | 4.01 | 1.24 | -0.349 | -0.125 | -0.127 | 0.0952 | -0.0721 | 0.0715 | 0.612 | -0.0493 | 1.1 (inactive) | -0.239 | -0.153 | 0.74 | 2.59 | 1.11 | 1.06 | 1.08 | 1.07
5 | Cc1ccc(S[C@]2(C(=O)NCCCN(C)C)CC(=O)N(C3CCCCC3)[C@@H]2c2ccc(CO)cc2)cc1 | -0.246 | -2.51 | -0.992 | -0.596 | -0.677 | -0.129 | -0.0035 | -0.255 | -0.549 | -0.123 | 0.156 | 0.0469 (inactive) | -0.182 | -0.0761 | 0.228 | -0.111 | -0.183 | -1.01 | -1.18 | -0.957
